Consider 8 compounds from PubChem BioAssay (Tox21).

Experiment [1] is described as follows: qHTS assay to identify small molecule antagonists of the thyroid receptor (TR) signaling pathway - cell viability counter screen (AID 743064). Further: nearly all actives have a fitted effect of over 50% in size. In a few lines: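 GH3.TRE-Luc rat pituitary cells dosed after 4 hr plating, co-stimulated with T3 at 1 nM final, incubated 23.5 h at 37 C. Viability measured in the same wells by CellTiter-Fluor fluorescence after 30 min further at 37 C.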
For orientation: qHTS replaces the single test concentration by a dilution series.

Experiment [2] can be described thus: qHTS assay to identify small molecule antagonists of the thyroid receptor (TR) signaling pathway (AID 743065). Further: series mostly up to about 70 µM; nearly all actives have a fitted effect of over 55% in size. In a few lines: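 Antagonism measured as loss of luciferase signal in GH3 cells stably carrying a TRE-luciferase reporter, co-treated with compound and T3 (1 nM final) for 23.5 h at 37 C. Viability was read in the same well by CellTiter-Fluor.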
Experiment [3] has as its system thyroid hormone receptor (rat, GH3 cells). Description: qHTS assay to identify small molecule agonists of the thyroid receptor (TR) signaling pathway (AID 743066; calls by dose curve).
Experiment [4] addresses Estrogen receptor (Homo sapiens) (UniProt P03372). As to the kind of experiment: qHTS assay to identify small molecule antagonists of the estrogen receptor alpha (ER-alpha) signaling pathway (AID 743069; active means well fitted curve in the direction sought with a large enough effect in the signal ratio in the repeat runs, not every such curve was filed as active; the % refers to the signal ratio). Put shortly:
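Fluorescence intensity from a beta-lactamase FRET substrate served as the read-out. Cells: HEK293 with stably integrated ER-alpha-UAS-bla reporter. Agonist 17beta-estradiol was co-added with compounds; incubation 18 hr at 37C, substrate 2 hr at room temperature.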

A short description of experiment [5]: qHTS assay to identify small molecule antagonists of the estrogen receptor alpha (ER-alpha) signaling pathway - cell viability counter screen (AID 743074; calls by dose curve; further: nearly all actives have a fitted effect of over 45% in size).
The target in experiment [6] is Estrogen receptor (Homo sapiens) (UniProt P03372). As to the kind of experiment: qHTS assay to identify small molecule agonists of the estrogen receptor alpha (ER-alpha) signaling pathway (AID 743075; calls by dose curve).
The target is the same in experiment [7]. As to the kind of experiment: qHTS assay to identify small molecule agonists of the estrogen receptor alpha (ER-alpha) signaling pathway using the BG1 cell line (AID 743079). Further: nearly all actives have a fitted effect of over 20% in size. Further: potency means the concentration at half of the fitted maximal effect.
Experiment [8] in a line: qHTS assay to identify small molecule antagonists of the estrogen receptor alpha (ER-alpha) signaling pathway using the BG1 cell line (AID 743080; calls by dose curve;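 further: BG1 cells stimulated with 17beta-estradiol alongside compound; series mostly up to about 70 µM; nearly all actives have a fitted effect of over 25% in size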). Put shortly: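 Seeding, 24 h rest, compound transfer from DMSO, 17beta-estradiol addition, 21.5 h incubation, CellTiter-Fluor (30 min, 37 C), then ONE-Glo (30 min, room temperature): this sequence was run on BG1-Luc-4E2 reporter cells.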

A short description of experiment [9]: qHTS assay to identify small molecule antagonists of the estrogen receptor alpha (ER-alpha) signaling pathway using the BG1 cell line - cell viability counter screen (AID 743081).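 Further: compound given together with 17beta-estradiol as the ER stimulus; series mostly up to about 70 µM; nearly all actives have a fitted effect of over 45% in size.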
The next experiment deals with Aromatase (Homo sapiens) (UniProt P11511). As to the kind of experiment: qHTS assay to identify aromatase inhibitors (AID 743083). Further: series mostly up to about 70 µM; nearly all actives have a fitted effect of over 55% in size.
Experiment [10] in a line: qHTS assay to identify aromatase inhibitors - cell viability counter screen (AID 743084).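 Further: cells stimulated with testosterone during compound exposure; nearly all actives have a fitted effect of over 55% in size.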
A short description of experiment [11]: qHTS assay to identify small molecule that activate the aryl hydrocarbon receptor (AhR) signaling pathway - cell viability counter screen (AID 743086). Further: series mostly up to about 70 µM; nearly all actives have a fitted effect of over 45% in size. Put shortly: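 Cytotoxicity counter screen: CellTiter-Fluor signal (30 min, 37 C) in 4000 HepG2 cells/well carrying the DRE-luciferase reporter, following 24 h compound exposure at 37 C.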
Experiment [12] addresses Peroxisome proliferator-activated receptor gamma (Homo sapiens) (UniProt P37231). As to the kind of experiment: qHTS assay to identify small molecule agonists of the peroxisome proliferator-activated receptor gamma (PPARg) signaling pathway (AID 743094; active means well fitted activation curve with a large enough effect in the signal ratio in the repeat runs, not every such curve was filed as active; the % refers to the signal ratio). Put shortly:
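Agonist activity was taken from a beta-lactamase reporter (FRET substrate, 1 h at room temperature) in HEK293H cells carrying a PPARg UAS-bla construct. Compounds in DMSO were incubated 17 h at 37C after a 5 h cell pre-incubation.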

Experiment [13] is described as follows: qHTS assay to identify small molecule antagonists of the peroxisome proliferator-activated receptor gamma (PPARg) signaling pathway - cell viability counter screen (AID 743194). Further: nearly all actives have a fitted effect of over 55% in size. In a few lines: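 Viability was measured as CellTiter-Glo luminescence in GeneBLAzer PPARg UAS-bla HEK293H cells. These cells had been exposed 17 h at 37 C to compounds together with rosiglitazone at 50 nM final, with the beta-lactamase readout taken in the same wells.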

The nature of experiment [14]: qHTS assay for small molecule agonists of the antioxidant response element (ARE) signaling pathway (AID 743202; active means well fitted activation curve with a large enough effect in the signal ratio in the repeat runs, not every such curve was filed as active; the % refers to the signal ratio; further: potency means the concentration at half of the fitted maximal effect). In a few lines: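 Beta-lactamase reporter activity, read as fluorescence intensity, reflects ARE/Nrf2 pathway induction in HepG2 cells after 16 h compound exposure at 37 C; substrate loading was 2 h at room temperature.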
Experiment [15] can be described thus: qHTS assay for small molecule agonists of the antioxidant response element (ARE) signaling pathway - cell viability counter screen (AID 743203; calls by dose curve; further: nearly all actives have a fitted effect of over 55% in size). Put shortly:
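Viability counter screen: CellTiter-Glo luminescence, read after 30 min at room temperature, in ARE-bla HepG2 wells. Compound exposure lasted 16 h at 37C/5% CO2, following a 5 h pre-incubation of the cells after plating.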

Experiment [16] in a line: qHTS assay for small molecule activators of the heat shock response signaling pathway - cell viability counter screen (AID 743209). Further: nearly all actives have a fitted effect of over 50% in size. Put shortly:
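Cytotoxicity counter screen run in the same wells as the heat-shock bla reporter assay: HeLa HSE-bla cells, 5 h compound exposure at 37 C, viability read by CellTiter-Glo luminescence.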

The nature of experiment [17]: qHTS assay for small molecule activators of the heat shock response signaling pathway (AID 743210; active means well fitted activation curve with a large enough effect in the signal ratio in the repeat runs, with a control signal flat, not every such curve was filed as active; the % refers to the signal ratio;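 further: HeLa cells with beta-lactamase reporter driven by heat shock elements; series mostly up to about 63 µM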). Put shortly:
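Fluorescence from a cleaved B/G FRET substrate (2.5 h, room temp) reports HSE-driven beta-lactamase in HeLa cells treated 5 h at 37 C with DMSO-dissolved compounds.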

Experiment [18] has as its target Aryl hydrocarbon receptor (Homo sapiens) (UniProt P35869). Description: qHTS assay to identify small molecule that activate the aryl hydrocarbon receptor (AhR) signaling pathway (AID 743085). Further: nearly all actives have a fitted effect of over 15% in size. Further: potency means the concentration at half of the fitted maximal effect.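 On activation: HG2L7.5c1 human HepG2 liver cells with stably integrated DRE-driven firefly reporter; series mostly up to about 70 µM.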 Put shortly:
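HepG2 cells stably carrying a 20-DRE firefly luciferase reporter (HG2L7.5c1) treated with compound for 24 hr at 37C. Luciferase read by ONE-Glo luminescence, with CellTiter-Fluor viability read first.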

Experiment [19] has as its target Peroxisome proliferator-activated receptor gamma (Homo sapiens) (UniProt P37231). Description: qHTS assay to identify small molecule antagonists of the peroxisome proliferator-activated receptor gamma (PPARg) signaling pathway (AID 743191; calls by dose curve; further: series mostly up to about 63 µM; nearly all actives have a fitted effect of over 30% in size). In a few lines:
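Beta-lactamase reporter under UAS control in HEK293H PPARg-bla cells; compound treatment 17 h at 37C. Read-out: fluorescence intensity after 1 h room-temperature incubation with LiveBLAzer B/G FRET substrate.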

Each structure is given as a SMILES string. Values joined by “and” are separate entries in the source; they are usually repeats but may differ in a detail not shown here. Equal values may be shown once. Results filed as inconclusive are left out. Unmarked numbers belong to inactive results. Active and inactive are the calls of the source. Unless noted, the call rests on the fitted dose curve; in most records, active means well fitted curve in the direction sought with a large enough effect in the repeat runs; inconclusive means weak or mixed curves; inactive means no such curve, though single readings can be large; an effect the other way counts as inactive or inconclusive.

Sequence of Aromatase (Homo sapiens) (P11511 whole entry, looked up): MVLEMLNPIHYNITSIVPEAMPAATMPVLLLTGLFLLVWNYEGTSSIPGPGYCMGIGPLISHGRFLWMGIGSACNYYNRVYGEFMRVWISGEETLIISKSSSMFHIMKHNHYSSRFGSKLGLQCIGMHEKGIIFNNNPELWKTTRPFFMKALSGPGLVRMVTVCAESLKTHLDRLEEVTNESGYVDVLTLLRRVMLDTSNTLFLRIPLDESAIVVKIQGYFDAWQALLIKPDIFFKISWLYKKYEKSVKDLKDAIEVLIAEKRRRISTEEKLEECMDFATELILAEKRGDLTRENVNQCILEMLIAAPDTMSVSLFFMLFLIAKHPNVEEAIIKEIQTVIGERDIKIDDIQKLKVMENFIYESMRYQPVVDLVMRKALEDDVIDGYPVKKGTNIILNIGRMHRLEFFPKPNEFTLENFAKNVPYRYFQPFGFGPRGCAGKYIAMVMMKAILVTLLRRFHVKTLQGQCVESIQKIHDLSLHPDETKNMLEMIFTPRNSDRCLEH
Sequence of Aryl hydrocarbon receptor (Homo sapiens) (P35869 whole entry, looked up): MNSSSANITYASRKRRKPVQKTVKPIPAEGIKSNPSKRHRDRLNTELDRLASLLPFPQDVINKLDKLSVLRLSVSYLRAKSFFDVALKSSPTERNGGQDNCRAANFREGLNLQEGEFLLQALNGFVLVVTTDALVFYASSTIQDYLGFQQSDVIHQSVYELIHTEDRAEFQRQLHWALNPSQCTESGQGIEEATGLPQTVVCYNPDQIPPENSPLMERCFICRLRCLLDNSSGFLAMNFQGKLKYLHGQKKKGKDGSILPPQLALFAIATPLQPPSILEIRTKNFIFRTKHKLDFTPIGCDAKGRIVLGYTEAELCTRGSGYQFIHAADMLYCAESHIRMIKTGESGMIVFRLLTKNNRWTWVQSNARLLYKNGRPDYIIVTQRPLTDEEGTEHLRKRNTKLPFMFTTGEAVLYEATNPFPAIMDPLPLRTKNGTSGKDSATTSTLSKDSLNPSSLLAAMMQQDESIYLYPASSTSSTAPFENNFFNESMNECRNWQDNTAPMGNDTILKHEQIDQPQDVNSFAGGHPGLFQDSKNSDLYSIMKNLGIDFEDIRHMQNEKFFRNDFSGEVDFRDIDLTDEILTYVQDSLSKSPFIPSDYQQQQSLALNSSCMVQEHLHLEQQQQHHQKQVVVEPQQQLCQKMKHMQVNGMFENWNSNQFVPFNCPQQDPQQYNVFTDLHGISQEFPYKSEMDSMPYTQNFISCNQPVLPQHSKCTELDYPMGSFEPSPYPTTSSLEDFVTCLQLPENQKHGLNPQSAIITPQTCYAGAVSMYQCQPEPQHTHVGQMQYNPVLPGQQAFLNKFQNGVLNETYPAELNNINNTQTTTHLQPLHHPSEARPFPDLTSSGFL
Sequence of Peroxisome proliferator-activated receptor gamma (Homo sapiens) (P37231 whole entry, looked up): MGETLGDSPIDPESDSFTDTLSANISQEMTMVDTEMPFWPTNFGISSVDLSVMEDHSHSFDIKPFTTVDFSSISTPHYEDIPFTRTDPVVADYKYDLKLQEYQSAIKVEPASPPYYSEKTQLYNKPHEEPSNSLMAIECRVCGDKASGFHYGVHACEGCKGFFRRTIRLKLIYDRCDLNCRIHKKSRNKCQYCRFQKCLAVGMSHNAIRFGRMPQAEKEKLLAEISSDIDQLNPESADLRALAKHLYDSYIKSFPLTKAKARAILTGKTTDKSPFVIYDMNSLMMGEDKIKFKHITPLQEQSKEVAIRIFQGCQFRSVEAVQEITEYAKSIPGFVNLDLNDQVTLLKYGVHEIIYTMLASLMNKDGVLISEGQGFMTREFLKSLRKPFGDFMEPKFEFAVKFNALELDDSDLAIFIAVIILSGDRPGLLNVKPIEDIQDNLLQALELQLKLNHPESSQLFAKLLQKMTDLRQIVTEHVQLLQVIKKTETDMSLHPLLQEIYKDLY
Sequence of Estrogen receptor (Homo sapiens) (P03372 whole entry, looked up): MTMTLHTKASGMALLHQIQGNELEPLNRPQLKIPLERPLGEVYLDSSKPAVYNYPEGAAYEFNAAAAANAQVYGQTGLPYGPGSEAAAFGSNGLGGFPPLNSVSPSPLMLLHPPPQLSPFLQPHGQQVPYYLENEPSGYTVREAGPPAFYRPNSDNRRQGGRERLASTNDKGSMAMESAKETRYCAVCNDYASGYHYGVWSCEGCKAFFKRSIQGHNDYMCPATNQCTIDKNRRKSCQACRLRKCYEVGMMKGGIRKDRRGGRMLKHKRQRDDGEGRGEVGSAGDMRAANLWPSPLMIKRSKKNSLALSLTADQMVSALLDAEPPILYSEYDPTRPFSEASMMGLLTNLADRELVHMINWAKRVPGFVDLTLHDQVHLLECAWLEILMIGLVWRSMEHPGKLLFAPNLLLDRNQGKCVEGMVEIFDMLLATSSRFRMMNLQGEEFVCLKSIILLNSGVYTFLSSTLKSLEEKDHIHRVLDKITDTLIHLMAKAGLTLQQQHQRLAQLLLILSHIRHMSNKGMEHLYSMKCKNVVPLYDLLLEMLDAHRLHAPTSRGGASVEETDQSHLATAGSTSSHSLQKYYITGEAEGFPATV

For `C=CCOCC(O)CS(=O)(=O)O` (stereo not given), the Potency result in experiment [1], in experiment [2], in [3], in experiment [4], in experiment [6] and in experiment [7] was “inactive” throughout. The Potency entry (in experiment [8]; with Aromatase (Homo sapiens); in experiment [10]; in experiment [11]; in experiment [13]; in [14]) was “inactive” in each case. Besides, the call in [5], in [9], in experiment [12], in [15], in experiment [16] and in experiment [17] was inactive.
`O=C(O)CCNC(=O)c1ccc(N=Nc2ccc(O)c(C(=O)O)c2)cc1`: the Potency entry in experiment [1], in experiment [2], in experiment [3], in [4], in [6] and in experiment [7] was “inactive” in each case. The Potency result (in [8]; with Aromatase (Homo sapiens); in experiment [18]; in experiment [13]; in [14]) was “inactive” throughout. In addition, the compound was called inactive in experiment [5], in [12], in [19] and in experiment [15].
For `OCC(CO)(CO)COCC(CO)(CO)CO`, the Potency result in experiment [1], in [2], in experiment [3], in experiment [4], in experiment [6] and in experiment [7] was “inactive” throughout. Also, the Potency result (in [8]; with Aromatase (Homo sapiens); in experiment [10]; in experiment [18]; in experiment [13]; in [14]) was “inactive” in each case. For the same compound, the call in experiment [5], in [9], in [12], in experiment [19], in experiment [15] and in experiment [16] was inactive. Moreover, in experiment [17], the call was inactive.
Take `CC(=O)CCc1ccc(O)cc1`: the Potency result in [1], in experiment [2], in [3], in [4], in experiment [6] and in experiment [7] was “inactive” throughout. For the same compound, the Potency result (in experiment [8]; in the experiment with Aromatase (Homo sapiens); in experiment [10]; in experiment [11]; in experiment [13]) was “inactive” in each case. In addition, the compound was called inactive in experiment [5], in experiment [9], in experiment [12], in experiment [19], in experiment [15] and in [16]. Moreover, in experiment [17], the call was inactive.
Consider `[O-][N+](=Nc1ccccc1)c1ccccc1`, for which the Potency result (in [1]; in [2]; in experiment [3]; in experiment [4]; in experiment [6]; with Aromatase (Homo sapiens)) was “inactive” throughout. Further, the Potency entry in experiment [10], in [11] and in [13] was “inactive” throughout. For the same compound, the compound was called inactive in [5], in experiment [9], in experiment [12], in experiment [15], in experiment [16] and in [17]. Moreover, the Potency is 15 µM (active) and 54.5 µM (active) in experiment [7]; 30.6 µM (active) in experiment [18]; 6.86 µM (active) in experiment [14].
As for `CCO[Si](C)(OCC)OCC`, the Potency entry in experiment [1], in [2], in experiment [3], in experiment [4], in [6] and in [7] was “inactive” throughout. Besides, the Potency entry (in experiment [8]; in the experiment with Aromatase (Homo sapiens); in experiment [10]; in [18]; in experiment [11]; in experiment [13]) was “inactive” throughout. The Potency entry in [14] is “inactive”. The result in [5], in experiment [9], in [15], in [16] and in experiment [17] was inactive.
`CC(C)COC(=O)c1ccccc1O`: the Potency result in [1], in [2], in experiment [3], in [4], in experiment [6] and in experiment [7] was “inactive” throughout. For the same compound, the Potency result in experiment [8], in experiment [10], in experiment [11], in experiment [13] and in experiment [14] was “inactive” each time. Further, the result in experiment [5], in [9], in [19], in [15] and in experiment [16] was inactive.
Take `C=C(C)C(=O)OCCC(C)OC(=O)C(=C)C` (stereo not given): the Potency result in experiment [1], in experiment [2], in experiment [3], in experiment [4], in [6] and in [7] was “inactive” each time. The Potency entry (in experiment [8]; with Aromatase (Homo sapiens); in experiment [10]; in experiment [11]; in experiment [13]; in experiment [14]) was “inactive” in each case. Besides, the outcome in [5], in [9], in experiment [12], in [19], in experiment [15] and in experiment [16] was inactive.
